Assay results: PMC4336329 (PLoS ONE, 2015)
Out of some 310,000 compounds screened, about 14,000 (4.5%) showed an effect of 50% or more. The effect is printed as a negative number. The list comes from a sample in which strong results are over-represented; it also holds similar structures and randomly drawn compounds.

molecular target: human ether-à-go-go-related gene (hERG) potassium channel (human, UniProt Q12809); assay: primary screen, population patch clamp on CHO cells stably expressing hERG; higher = less effect of the substance
Sequence (Q12809 whole entry, looked up): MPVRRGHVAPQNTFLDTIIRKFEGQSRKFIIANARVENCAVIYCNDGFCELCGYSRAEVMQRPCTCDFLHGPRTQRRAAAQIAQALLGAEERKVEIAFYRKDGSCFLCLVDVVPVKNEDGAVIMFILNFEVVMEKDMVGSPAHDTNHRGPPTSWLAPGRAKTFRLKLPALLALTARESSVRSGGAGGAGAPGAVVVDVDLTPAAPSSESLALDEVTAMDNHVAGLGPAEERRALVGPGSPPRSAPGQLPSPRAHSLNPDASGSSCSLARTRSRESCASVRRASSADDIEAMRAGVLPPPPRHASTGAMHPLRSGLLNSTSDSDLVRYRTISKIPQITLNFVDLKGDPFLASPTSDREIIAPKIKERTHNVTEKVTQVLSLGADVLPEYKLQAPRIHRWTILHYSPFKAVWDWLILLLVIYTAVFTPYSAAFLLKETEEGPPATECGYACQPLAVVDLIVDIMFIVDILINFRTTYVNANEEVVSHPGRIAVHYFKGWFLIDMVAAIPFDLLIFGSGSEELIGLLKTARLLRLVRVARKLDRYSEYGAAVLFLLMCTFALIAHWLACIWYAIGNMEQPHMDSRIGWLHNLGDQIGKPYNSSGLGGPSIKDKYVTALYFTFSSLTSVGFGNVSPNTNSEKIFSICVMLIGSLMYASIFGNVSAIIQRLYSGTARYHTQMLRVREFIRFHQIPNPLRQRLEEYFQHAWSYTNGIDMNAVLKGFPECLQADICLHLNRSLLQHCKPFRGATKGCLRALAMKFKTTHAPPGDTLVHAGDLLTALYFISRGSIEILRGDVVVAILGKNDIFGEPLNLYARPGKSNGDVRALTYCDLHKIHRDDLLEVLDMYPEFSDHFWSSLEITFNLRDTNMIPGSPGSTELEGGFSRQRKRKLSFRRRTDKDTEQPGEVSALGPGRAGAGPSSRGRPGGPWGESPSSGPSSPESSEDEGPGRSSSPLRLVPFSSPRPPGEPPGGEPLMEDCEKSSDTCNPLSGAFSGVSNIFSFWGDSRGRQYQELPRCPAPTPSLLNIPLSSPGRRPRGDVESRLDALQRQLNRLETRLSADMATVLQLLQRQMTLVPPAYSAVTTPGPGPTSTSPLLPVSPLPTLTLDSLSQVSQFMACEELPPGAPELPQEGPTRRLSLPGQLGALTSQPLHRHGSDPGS
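Further: peak tail current of the secondary pulse compared with the same well before compound.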

Structure (SMILES)	hERG current change (%, negative = inhibition) at 10uM [%]
CC(Sc1nnc(-c2ccc(OC(F)F)cc2)n1N)C(=O)NCC1CCCO1 (centres unmarked)	-24.2
Cc1c(C(=O)N/N=C/c2ccoc2)cccc1[N+](=O)[O-]	9.67
CC(=O)NNC(=O)CSc1nnc(-c2ccccc2)c(-c2ccccc2)n1	19.4
O=C(c1cccc(NS(=O)(=O)c2cccc([N+](=O)[O-])c2)c1)N1CCOCC1	24.3
Cn1cc(CN2CCC(CO)(CCCc3ccccc3)CC2)c(-c2ccccc2)n1	-66.3
CCOc1ccc(NC(=O)CN(C)C(=O)c2cc([N+](=O)[O-])ccc2N2CCOCC2)cc1OCC	-52.5
O=C(O)CC(c1ccc(Cl)cc1)N1C(=O)CCC1=O (centres unmarked)	-7.96
CN1C(=O)/C(=C2\SC(=S)N(C(CCC(=O)O)C(=O)O)C2=O)c2ccccc21 (centres unmarked)	13
CC[C@]12CCCN3CCc4c(n(c5ccccc45)C(=O)C1)C32 (some centres unmarked)	-65.7
Cc1cc(NC(=O)CSc2nnc(C3CC3)n2Cc2ccccc2)no1	-8.63
O=C(Nc1ccc(Cc2ccc(NC(=O)C3CC3)c(O)c2)cc1O)C1CC1	8.31
CCOc1ccccc1C(=O)NC1CC2CCCC(C1)N2C1CC1 (centres unmarked)	-19
CCOC(=O)C1=C[C@]2(CC)CCCN3CCc4c(n1c1ccccc41)[C@@H]32	-91.8
O=C(NCc1nc2ccccc2[nH]1)C1=C[C@@H](c2csc3ccccc23)C[C@@H](OCCCCO)O1	-29.6
CCOC(=O)c1nn(-c2ccccc2)c(=O)cc1OCC(=O)Nc1cc(C)ccc1OC	-44
COc1ccc(NC(=O)C2CCCN(c3nccc(C)n3)C2)cc1 (centres unmarked)	-3.13
CCCCN1C(N)=NC[C@@H]1C(C)O (some centres unmarked)	15.9
CCN1C(=O)CC(N2CCN(c3ccc(C(=O)c4ccncc4)cc3)CC2)C1=O (centres unmarked)	-12.3
O=C(CN1C(=O)C2CC=CCC2C1=O)Nc1ccccc1N1CCCC1 (centres unmarked)	6.41
CCCCCCCCC[n+]1cccc2c3ccccc3ccc21.[Br-]	-84.8
CCC(=NCCCn1ccnc1)c1c(O)n(-c2ccccc2)c(=O)[nH]c1=O	7.4
CN1CCC(Oc2ccccc2Sc2ccccc2)CC1.O=C(O)C(=O)O	-64.5
COCCN(C(=O)c1ccccc1)c1nc(-c2ccc(OC)cc2)cs1	28.5
CCN(CC)CCn1c(=S)[nH]c2cc(C(=O)NCc3ccc(C)cc3)ccc2c1=O	-57.9
CCCNC(=O)N(CCOC)CC1CCCN(C2Cc3ccccc3C2)C1 (centres unmarked)	-47.8

Structure (SMILES)	hERG current change (%, negative = inhibition) at 10uM [%]
O=C(CN1CCNCC1)Nc1ccccc1Cl	-2.06
O=C(CC1(O)C(=O)Nc2ccccc21)c1ccc(-n2cccc2)cc1 (centres unmarked)	2.85
COc1ccc(C(OCC(O)CNC(C)c2ccccc2)c2ccc(OC)cc2)cc1 (centres unmarked)	-52.4
CCC(C(=O)NCc1ccco1)n1nc(C)c2c(C)n(-c3ccc(C)cc3)nc2c1=O (centres unmarked)	-58.9
C/C(CC(=O)Nc1ccccc1[N+](=O)[O-])=N\NC(=O)COc1ccccc1C	-5.65
CCOC(=O)c1c(NC(=O)Cn2cnc3scc(-c4ccc(C)cc4)c3c2=O)sc(C)c1C	-14.5
CCOC(=O)/C=C1\SCC(=O)N1CC(=O)Nc1ccccc1OC(F)F	18.8
Cc1ccsc1C(=O)NCc1ccc(Cl)cc1	11.1
Cc1nc(NC(=O)CSc2cc(C)c3ccccc3n2)c(Cl)cc1Cl	5.23
CN1CCN(CCCCOc2ccc(F)cc2)CC1	0.265
COCCn1c(SCC(=O)Nc2ccc(OC)cc2)nnc1-c1ccoc1C	-3.58
Cc1ccc(NC(=O)CSc2nnc(-c3cccnc3)n2CCN2CCCCC2)cc1	-69
O=C(C[n+]1cc(-c2ccccc2)n2c1CCC2)c1cccs1.[Br-]	-3.31
O=C(Nc1ccc(F)cc1)OC1CN2CCC1CC2 (centres unmarked)	-27.5
COc1cccc(N(CC(=O)NCC2CCCO2)C(=O)CNS(=O)(=O)c2ccccc2)c1 (centres unmarked)	23.1
O=C(NCCCN1CCCC1)c1ccc(CS(=O)(=O)c2c(Cl)cccc2Cl)o1	-10.5
N=C1C(c2ccccc2)=C(O)CN1Cc1ccco1	6.39
Cc1nc2c([nH]1)C1(CCN(Cc3ccccc3)CC1)C(C#N)=C(N)O2.Cl	-52.5
Cc1ccc(NC(=S)N(CCCN2CCOCC2)Cc2cccs2)c(C)c1	-11.7
NC(=O)C1CCN(CC(=O)NC(=O)NC2CCCC2)CC1	9.34
O=S(=O)(c1ccc(Oc2ccccc2)cc1)N1CCOCC1	0.463
CC(C)(C)C(=O)Nc1ccc(C(=O)Nc2cc(NC(=O)c3ccc(NC(=O)C(C)(C)C)cc3)cc(C(=O)O)c2)cc1	6.62
CC(=O)c1cccc(NC(=O)CSc2nc(=O)n(CCCN3CCOCC3)c3c2CCC3)c1	-29.1
Cc1nc2cc(-c3cccc(F)c3)nn2c(C)c1CCC(=O)N1CCN(c2ccccn2)CC1	-13.1
Cc1ccc(NC(=O)OCCN2CCN(S(=O)(=O)c3ccc(C)cc3)CCC2=O)cc1	-18.5

Structure (SMILES)	hERG current change (%, negative = inhibition) at 10uM [%]
C[C@H]1COc2c(N3CCN(C)CC3)c(F)cc3c(=O)c(C(=O)O)cn1c23	11.2
NC(=O)C1CCN(c2oc(-c3ccccc3)nc2S(=O)(=O)c2ccc(Br)cc2)CC1	-55.9
CN1CCN(CC(=O)Nc2ccc(OC(F)(F)F)cc2)CC1.Cl	-65.1
CCOC(=O)C1CCCN(c2nc3c(C)cccn3c(=O)c2/C=C(\C#N)C(=O)NCc2ccco2)C1 (centres unmarked)	-49.7
COc1ccccc1C(=O)NCCSCc1ccccc1Cl	-15.4
CCCn1c(SCC(=O)Nc2nccs2)nnc1-c1cccnc1	-0.265
NC(=O)CCC(=O)N1CCCC(C(=O)c2ccc(C(F)(F)F)cc2)C1 (centres unmarked)	1
CCn1cc(CN2CCC(n3nccc3NC(=O)CCCc3ccccc3)CC2)cn1	-27.3
O=C(CCNC(=O)c1ccco1)Nc1ccc(OC(F)F)cc1	-23.8
CCOC(=O)C1CCN(C(=O)CCc2c(C)nc3c(-c4ccc(F)cc4)c(C)nn3c2C)CC1	-71.1
Cc1ccc(NC(=O)CSCC(=O)N2CCN(C(=O)c3ccco3)CC2)cc1	-21.6
O=c1[nH]c(=O)n(CCc2ccccc2)c(O)c1C=NCCCn1ccnc1	-2.66
Cn1c(=S)[nH]c2c(c1=O)C(C)(C)Cc1ccccc1-2	10.9
CC(Oc1ccc2c3c(c(=O)oc2c1)CCCC3)C(=O)NCc1ccncc1 (centres unmarked)	4.36
CCCN1C2CCCC1CC(NC(=O)NC1CCCCC1)C2 (centres unmarked)	-12.4
Cc1ccc2cc(C=C(C#N)C#N)c(N3CCCCC3)nc2c1	15.3
O=C(NCCc1nc2ccccc2[nH]1)c1cc([N+](=O)[O-])cc([N+](=O)[O-])c1	-8.57
CC(=O)NNC(=O)CN1C(=O)CN=C(c2ccccc2)c2cc(Br)ccc21	13.1
Cc1cc(=O)oc2cc(OCC(=O)NCCCn3ccnc3)ccc12	7.58
Cc1ccc2c(c1)cc(CN(Cc1ccco1)C(=O)N1CCOCC1)c1nnnn12	-14.7
COc1cccc(CNC(=O)COC(=O)c2cc([N+](=O)[O-])ccc2N2CCCC2)c1	-56.9
CCC(C)[C@H](NC(=O)NCc1ccc(OC)c(OC)c1)C(=O)O (some centres unmarked)	7.82
O=C(Nc1ccccc1)Nc1ccncc1	6.4
COc1ccc(C(CNC(=O)c2cc(S(=O)(=O)N3CCCC3)ccc2Cl)N2CCCC2)cc1 (centres unmarked)	-31.6
Cc1nc2c(cnn2-c2ccccc2)c(=O)n1/N=C/c1ccccc1	11.9

Structure (SMILES)	hERG current change (%, negative = inhibition) at 10uM [%]
CC(C(=O)Nc1ccc(Cl)cc1)N(C)Cc1cccs1 (centres unmarked)	-15
Cl.N[C@@H](CO)c1nnc([C@H](CC(=O)O)NC(=O)C2CCNCC2)o1	16.7
CCC(C)(C(=O)NC1CCCCC1)N(CC1CCCO1)C(=O)c1ccccn1 (centres unmarked)	-63.3
Cc1ccc(Cl)cc1NC(=O)C1CCCN1S(=O)(=O)c1ccc(-c2ccc(=O)[nH]n2)s1 (centres unmarked)	-65.4
COc1ccc(Cl)cc1C(=O)Nc1ccncc1	-26.2
O=C1NC(c2ccc3c(c2)OCO3)Nc2ccccc21 (centres unmarked)	10.5
O=C(CN1CCN(CC(=O)Nc2ccccc2Cl)CC1)Nc1ccc(F)c(F)c1	-78.2
COC(=O)N1C(=O)[C@](c2ccc(Cl)cc2)(C(C)C)N1C(=O)OC	7.07
CN1C2CCC1CC(NC(=O)c1ccc([N+](=O)[O-])cc1)C2 (centres unmarked)	3.81
N#C/C(=C\c1ccc(-c2ccccc2[N+](=O)[O-])o1)C(N)=O	24.6
O=C(Cn1cncn1)NCc1cccc(OC(F)F)c1	7.23
O=C(CCC1CCCC1)N[C@@H](Cc1ccc(O)cc1)C(=O)O	28.8
Cc1ccc(S(=O)(=O)c2cnc3cc(C)nn3c2N)cc1	0.694
Cc1ccccc1CN1CCN(S(=O)(=O)c2ccc(Cl)s2)CC1	3.24
COc1ccc(-c2nn(CCC#N)cc2C(=O)Nc2cccc(C(=O)O)c2)cc1OC	20.9
CCN1C(=O)[C@H]2[C@@H](c3ccc(OC)cc3)N3C(=O)CN(CCOC)C(=O)[C@@]3(C)[C@H]2C1=O	-2.75
CC[C@@H](C)C(NC(=O)OC(C)(C)C)c1cn([C@@H](CCC(=O)OC(C)(C)C)C(=O)N2CCN(C(=O)OC(C)(C)C)CC2)nn1 (some centres unmarked)	-17.6
O=C(c1ccc(NS(=O)(=O)c2ccccc2)cc1)N1CCCCCC1	-11.9
Cc1cc(C)cc(NC(=S)N(CCCN2CCN(C)CC2)Cc2cccs2)c1	-63.3
CCC(C(=O)NC1CC1)n1nc(C)c2c(C)n(-c3ccccc3)nc2c1=O (centres unmarked)	8.02
Cc1ccccc1NCN1C(=O)C2CCC(C)(C1=O)C2(C)C (centres unmarked)	-0.978
Cc1ccccc1NC(=O)c1cccc2nc3ccccc3nc12	13.8
COCCn1c(-c2ccc(Cl)cc2Cl)nc2c(c(=O)c3ccccc3n2C)c1=O	-8.66
